Experimental data: PubChem BioAssay (NCI)
“And” between values parts separate entries of the source, which are not always exact repeats. Identical values can stand only once. The panel holds about 83,000 compounds, 20% with a hit somewhere; the sample as a whole holds those more often.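 Interpretation: 100, growth as untreated; towards 0, rising growth inhibition; 0, no net growth; 0 to -100, cell death. Compounds scoring below 10 were considered active.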 Unmarked numbers belong to inactive results. The source made the active and inactive calls.

Experiments:
Assay in all cases: NCI-60 one-dose screen, 48 h (100 = growth as untreated, 0 = no growth, -100 = all killed)
Conditions in all cases: 10 µM unless noted
NCI-H23 lung = test system: NCI-H23 lung
NCI-H226 lung = test system: NCI-H226 lung
NCI-H322M lung = test system: NCI-H322M lung
HOP-62 NSCLC = test system: HOP-62 NSCLC
NCI-H460 lung = test system: NCI-H460 lung
HOP-92 NSCLC = test system: HOP-92 NSCLC
NCI-H522 lung = test system: NCI-H522 lung
A549/ATCC NSCLC = test system: A549/ATCC NSCLC
786-0 renal = test system: 786-0 renal
COLO 205 colon = test system: COLO 205 colon
DU-145 prostate = test system: DU-145 prostate
K-562 leukemia = test system: K-562 leukemia
MALME-3M melanoma = test system: MALME-3M melanoma
MDA-MB-231 breast = test system: MDA-MB-231 breast
RXF 393 renal = test system: RXF 393 renal
SF-268 CNS = test system: SF-268 CNS
SF-295 CNS = test system: SF-295 CNS
UACC-257 melanoma = test system: UACC-257 melanoma
M14 melanoma = test system: M14 melanoma
SF-539 CNS = test system: SF-539 CNS

SMILES | growth (NCI-H23 lung) | growth (NCI-H226 lung) | growth (NCI-H322M lung) | growth (HOP-62 NSCLC) | growth (NCI-H460 lung) | growth (HOP-92 NSCLC) | growth (NCI-H522 lung) | growth (A549/ATCC NSCLC) | growth (786-0 renal) | growth (COLO 205 colon) | growth (DU-145 prostate) | growth (K-562 leukemia) | growth (MALME-3M melanoma) | growth (MDA-MB-231 breast) | growth (RXF 393 renal) | growth (SF-268 CNS) | growth (SF-295 CNS) | growth (UACC-257 melanoma) | growth (M14 melanoma) | growth (SF-539 CNS)
N#CCc1ccc(CC#N)cc1 | 103% | 90.4% | 107% | 88.4% | 101% | 3.82% (active) | 91.5% | 82.1% | 97.5% | 111% | 116% | 95.5% | 118% | 96.7% | 106% | 105% | 100% | 89% | 98.1% | 
C(=NC1CCCCC1)=NC1CCCCC1 | 106% and 31.1% | 103% and 57% | 117% and 99.1% | 109% and 86.8% | 107% and 100% | 92.8% and 62.3% | 91.8% and 85.2% | 111% and 87% | 104% and 87.1% | 115% and 88.6% | 107% and 97.9% | 97.8% and 69% | 108% and 53.2% | 97.2% and 88.3% | 109% and 94.6% | 108% and 88.2% | 87% | 133% and 44.3% | 115% and 87.1% | 101% and 97.7%
O=C1NC(=O)C(=Cc2ccccc2)C(=O)N1 | 98.5% and 102% | 96.1% and 101% | 106% and 105% | 94.9% and 92.6% | 127% and 105% | 85.9% and 109% | 96.1% and 94.5% | 101% and 91.4% | 102% and 107% | 135% and 109% | 103% and 111% | 86.2% and 112% | 96.1% and 109% | 96.4% and 110% | 98.5% and 116% | 92.9% and 104% | 107% and 102% | 98.6% | 103% and 106% | 133% and 101%
C[C@H](O)CCC(=O)c1ccoc1 | 99.7% | 99.2% | 106% | 108% | 105% | 111% | 99.5% | 97% | 106% | 116% | 100% | 96.5% | 106% | 108% | 99.4% | 98.9% | 107% | 99.5% | 108% | 102%
CC[PH+](CC)CC.O=COC1OC([S-])C(OC=O)C(OC=O)C1OC=O.[Au+] (stereo not drawn) | -57.3% (active) | -66.7% (active) | -95.9% (active) | -83.1% (active) | -59% (active) | -86.8% (active) | -75% (active) | -76.6% (active) | -83.4% (active) | -84.9% (active) | -43.7% (active) | -6.71% (active) | -92.1% (active) | -76.3% (active) | -91% (active) | -78.5% (active) | -16.3% (active) | -83.6% (active) | -63.1% (active) | -99.2% (active)
C#COc1cccc(Nc2ncnc3cc(NC(=O)CF)ccc23)c1 | 81.4% [6.25 µM] | 83.4% [6.25 µM] | 70.5% [6.25 µM] | 30.3% [6.25 µM] | 21.4% [6.25 µM] | 47.7% [6.25 µM] | -25.3% [6.25 µM] (active) | 40% [6.25 µM] | 30.7% [6.25 µM] | 13.2% [6.25 µM] | 76.1% [6.25 µM] | 7.01% [6.25 µM] (active) | 60.9% [6.25 µM] | 50.9% [6.25 µM] | 84.4% [6.25 µM] | 51.8% [6.25 µM] | 29.9% [6.25 µM] | 40.4% [6.25 µM] | 18.7% [6.25 µM] | 29.3% [6.25 µM]
Oc1ccccc1C=NCCN=Cc1ccccc1O.[Fe] | 86.1% | 85% | 111% | 74.9% | 59.7% | 98.7% | 47.5% | 61.6% | 102% | 108% | 104% | 85.3% | 69.7% | 34.9% | 98.8% | 97.4% | 85% | 46.9% | 93.9% | 88.8%
COC(=O)C12C3C4C1C1C2C3C41NC(=O)c1csc([C@@H](C[C@H](C(C)C)N(C)C(=O)[C@@H](NC(=O)[C@H]2CCCCN2C)C2CC2)OC(C)=O)n1 (stereo partly drawn) | 35.8% | 16.5% | 38.5% | 4.51% (active) | 7.89% (active) | 22.6% | -21.1% (active) | 13% | 22.7% | -65.4% (active) | 8.04% (active) | 8.03% (active) | 63.9% | 4.12% (active) | 19.7% | 25.6% | 9.2% (active) | 56% | 9.39% (active) | -24.4% (active)
CCCN1C(=O)NC(=O)C(CC)(N2C(=O)c3c(F)c(F)c(F)c(F)c3C2=O)C1=O (stereo not drawn) | -52.1% (active) | 27.4% | -57.7% (active) | -57.3% (active) | -81% (active) | -50.5% (active) | -82.3% (active) | -64.7% (active) | -58.5% (active) | -81.9% (active) | -98.9% (active) | -81.7% (active) | -71.1% (active) | -78.7% (active) | -95.1% (active) | -82.5% (active) | -68.6% (active) | -83.3% (active) | -64.7% (active) | -96.7% (active)
CCOC(=O)P(=O)(OCC)OCC | 112% | 106% | 82.6% | 109% | 116% | 94.9% | 85.7% | 101% | 113% | 112% | 115% | 121% | 122% | 110% | 115% | 104% | 126% | 102% | 116% | 106%
CC[C@@H](C)C(=O)O[C@H]1[C@H](O)[C@H]2[C@@H](CN3C[C@@H](C)CC[C@H]3[C@@]2(C)O)[C@@H]2C[C@]34O[C@]5(O)[C@@H](OC(=O)[C@@](C)(O)CC)CC[C@@]3(C)[C@@H]5[C@@H](OC(C)=O)[C@@H](OC(C)=O)[C@H]4[C@@]21O | 99.1% | 81.2% | 106% | 82.8% | 111% | 90% | 100% | 70.5% | 101% | 92.1% | 107% | 83.9% | 103% | 94.2% | 94.5% | 102% | 97.2% |  | 95.6% | 100%
C[C@]12CCc3sc(Nc4ccc(F)cc4)nc3C1=CC[C@@H]1[C@@H]2CC[C@]2(C)C(=O)CC[C@@H]12 | 72.8% | 86.7% | 82.1% | 82% | 69.9% | 96.8% | 62% | 79.5% | 5.28% (active) | 86% | 19.3% | 5.92% (active) | 78.7% | 84.4% | 13.2% | 69.3% | 28.7% | 85.9% | 90% | 54.4%
C=CC[PH+](c1ccccc1)c1ccccc1.C=CC[PH+](c1ccccc1)c1ccccc1.[Pt+2].[S-]c1ncccn1.[S-]c1ncccn1 | 36.6% | 3.04% (active) | 85.1% | 90.3% | 91.6% | -7.37% (active) | -46.1% (active) | 71.4% | 19.6% | -11.5% (active) | 35.5% | 5% (active) | -10.8% (active) | 7.07% (active) | -77.6% (active) | 87.4% | 84.2% | 66.7% | 1.19% (active) | 60.2%
Cc1ccc(N2CCN(CCC#N)CC2)cc1 | 100% | 92.1% | 75.2% | 93.6% | 97.7% | 98.4% | 84.6% | 88.5% | 100% | 93.7% | 101% | 110% | 70.1% | 107% | 88% | 105% | 105% | 84.5% | 98.6% | 79.1%
